Experimental data taken from the supplement of paper PMC4466140.

Legend:
Assay in all cases: SPOT peptide array binding signal intensity (averaged, normalized) (arbitrary units (background-subtracted, floor 0; scale differs between SH3 domains)); higher = stronger binding of the SH3 domain to the peptide
[1] = target: AgAbp1
How it was run: (§1)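 GST-fused SH3 domains, from four yeast species, were produced in E. coli BL21(DE3) and captured on glutathione Sepharose. Membranes of cellulose carrying synthetic 15-mer peptides, in which cysteines had been replaced by serines, were exposed to each domain at 10 μg/ml overnight at 4°C in TBS-based blocking buffer. After anti-GST antibody, an HRP anti-mouse secondary and luminol, spots were imaged and quantified using Genespotter. Binding signal is normalized and background-subtracted spot intensity, averaged over replicates, in arbitrary units that differ between domains.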

[2] = target: AgBbc1
How it was run: as §1

[3] = target: AgBem1-D1
How it was run: as §1

[4] = target: AgBzz1-D1
How it was run: as §1

[5] = target: AgBzz1-D2
How it was run: as §1

[6] = target: AgCyk3
How it was run: as §1

[7] = target: AgFus1
How it was run: as §1

[8] = target: AgHof1
How it was run: as §1

[9] = target: AgHse1
How it was run: as §1

[10] = target: AgLsb1
How it was run: as §1

[11] = target: AgLsb4
How it was run: as §1

[12] = target: AgMyo5
How it was run: as §1

[13] = target: AgNbp2
How it was run: as §1

[14] = target: AgRvs167
How it was run: as §1

[15] = target: AgSho1
How it was run: as §1

[16] = target: AgSla1-D1-D2
How it was run: as §1

[17] = target: AgSla1-D3
How it was run: as §1

[18] = target: CaAbp1-D1
How it was run: as §1

[19] = target: CaAbp1-D2
How it was run: as §1

[20] = target: CaBbc1
How it was run: as §1

[21] = target: CaBem1-D1
How it was run: as §1

[22] = target: CaBzz1-D1
How it was run: as §1

[23] = target: CaBzz1-D2
How it was run: as §1

[24] = target: CaCyk3
How it was run: as §1

[25] = target: CaFus1
How it was run: as §1

[26] = target: CaHof1
How it was run: as §1

[27] = target: CaHse1
How it was run: as §1

[28] = target: CaLsb1
How it was run: as §1

[29] = target: CaLsb4
How it was run: as §1

[30] = target: CaMyo5
How it was run: as §1

[31] = target: CaNbp2
How it was run: as §1

[32] = target: CaRvs167
How it was run: as §1

[33] = target: CaRvs167-3
How it was run: as §1

[34] = target: CaSho1
How it was run: as §1

[35] = target: CaSla1-D1-D2
How it was run: as §1

[36] = target: CaSla1-D3
How it was run: as §1

[37] = target: ScAbp1
How it was run: as §1

[38] = target: ScBbc1
How it was run: as §1

[39] = target: ScBem1-D1
How it was run: as §1

[40] = target: ScBzz1-D1
How it was run: as §1

[41] = target: ScBzz1-D2
How it was run: as §1

[42] = target: ScCyk3
How it was run: as §1

[43] = target: ScFus1
How it was run: as §1

[44] = target: ScHof1
How it was run: as §1

[45] = target: ScHse1
How it was run: as §1

[46] = target: ScLsb1
How it was run: as §1

[47] = target: ScLsb2
How it was run: as §1

[48] = target: ScLsb3
How it was run: as §1

[49] = target: ScLsb4
How it was run: as §1

[50] = target: ScMyo3
How it was run: as §1

[51] = target: ScMyo5
How it was run: as §1

[52] = target: ScNbp2
How it was run: as §1

[53] = target: ScPex13
How it was run: as §1

[54] = target: ScRvs167
How it was run: as §1

[55] = target: ScSho1
How it was run: as §1

[56] = target: ScSla1-D1-D2
How it was run: as §1

[57] = target: ScSla1-D3
How it was run: as §1

[58] = target: SpAbp1-D1
How it was run: as §1

[59] = target: SpBbc1
How it was run: as §1

[60] = target: SpBzz1-D1
How it was run: as §1

[61] = target: SpBzz1-D2
How it was run: as §1

[62] = target: SpCyk3
How it was run: as §1

[63] = target: SpHof1
How it was run: as §1

[64] = target: SpHof1-2
How it was run: as §1

[65] = target: SpHof1-3
How it was run: as §1

[66] = target: SpHse1
How it was run: as §1

[67] = target: SpLsb1
How it was run: as §1

[68] = target: SpLsb4
How it was run: as §1

[69] = target: SpMyo1
How it was run: as §1

[70] = target: SpNbp2
How it was run: as §1

[71] = target: SpPex13
How it was run: as §1

[72] = target: SpRvs167
How it was run: as §1

[73] = target: SpSla1-D1-D2
How it was run: as §1

[74] = target: SpSla1-D3
How it was run: as §1

B1: unnamed (peptide)
chain: GPPPPLPPPLFPSSS
SPOT peptide array binding signal intensity [1]: ≤ 0 | SPOT peptide array binding signal intensity [2]: ≤ 0 | SPOT peptide array binding signal intensity [3]: 31 | SPOT peptide array binding signal intensity [4]: ≤ 0 | SPOT peptide array binding signal intensity [5]: ≤ 0 | SPOT peptide array binding signal intensity [6]: ≤ 0 | SPOT peptide array binding signal intensity [7]: ≤ 0 | SPOT peptide array binding signal intensity [8]: 1830 | SPOT peptide array binding signal intensity [9]: 62.5 | SPOT peptide array binding signal intensity [10]: ≤ 0 | SPOT peptide array binding signal intensity [11]: ≤ 0 | SPOT peptide array binding signal intensity [12]: 1900 | SPOT peptide array binding signal intensity [13]: ≤ 0 | SPOT peptide array binding signal intensity [14]: 1 | SPOT peptide array binding signal intensity [15]: ≤ 0 | SPOT peptide array binding signal intensity [16]: ≤ 0 | SPOT peptide array binding signal intensity [17]: ≤ 0 | SPOT peptide array binding signal intensity [18]: 1 | SPOT peptide array binding signal intensity [19]: ≤ 0 | SPOT peptide array binding signal intensity [20]: 1 | SPOT peptide array binding signal intensity [21]: 114 | SPOT peptide array binding signal intensity [22]: 93 | SPOT peptide array binding signal intensity [23]: 10 | SPOT peptide array binding signal intensity [24]: ≤ 0 | SPOT peptide array binding signal intensity [25]: ≤ 0 | SPOT peptide array binding signal intensity [26]: 178 | SPOT peptide array binding signal intensity [27]: 1.5 | SPOT peptide array binding signal intensity [28]: ≤ 0 | SPOT peptide array binding signal intensity [29]: 11.5 | SPOT peptide array binding signal intensity [30]: 284 | SPOT peptide array binding signal intensity [31]: 6.5 | SPOT peptide array binding signal intensity [32]: 7.83 | SPOT peptide array binding signal intensity [33]: 1.5 | SPOT peptide array binding signal intensity [34]: ≤ 0 | SPOT peptide array binding signal intensity [35]: ≤ 0 | SPOT peptide array binding signal intensity [36]: ≤ 0 | SPOT peptide array binding signal intensity [37]: ≤ 0 | SPOT peptide array binding signal intensity [38]: ≤ 0 | SPOT peptide array binding signal intensity [39]: ≤ 0 | SPOT peptide array binding signal intensity [40]: 1.5 | SPOT peptide array binding signal intensity [41]: ≤ 0 | SPOT peptide array binding signal intensity [42]: ≤ 0 | SPOT peptide array binding signal intensity [43]: ≤ 0 | SPOT peptide array binding signal intensity [44]: 1900 | SPOT peptide array binding signal intensity [45]: ≤ 0 | SPOT peptide array binding signal intensity [46]: 288 | SPOT peptide array binding signal intensity [47]: 12 | SPOT peptide array binding signal intensity [48]: 110 | SPOT peptide array binding signal intensity [49]: 20 | SPOT peptide array binding signal intensity [50]: 1490 | SPOT peptide array binding signal intensity [51]: 901 | SPOT peptide array binding signal intensity [52]: ≤ 0 | SPOT peptide array binding signal intensity [53]: 4060 | SPOT peptide array binding signal intensity [54]: 32.5 | SPOT peptide array binding signal intensity [55]: ≤ 0 | SPOT peptide array binding signal intensity [56]: ≤ 0 | SPOT peptide array binding signal intensity [57]: ≤ 0 | SPOT peptide array binding signal intensity [58]: ≤ 0 | SPOT peptide array binding signal intensity [59]: ≤ 0 | SPOT peptide array binding signal intensity [60]: 683

B2: unnamed (peptide)
chain: APKHAPPPVPNETDN
SPOT peptide array binding signal intensity [31]: ≤ 0 | SPOT peptide array binding signal intensity [32]: ≤ 0 | SPOT peptide array binding signal intensity [33]: ≤ 0 | SPOT peptide array binding signal intensity [34]: ≤ 0 | SPOT peptide array binding signal intensity [35]: ≤ 0 | SPOT peptide array binding signal intensity [36]: ≤ 0 | SPOT peptide array binding signal intensity [37]: ≤ 0 | SPOT peptide array binding signal intensity [38]: ≤ 0 | SPOT peptide array binding signal intensity [39]: ≤ 0 | SPOT peptide array binding signal intensity [40]: 618 | SPOT peptide array binding signal intensity [41]: ≤ 0 | SPOT peptide array binding signal intensity [42]: ≤ 0 | SPOT peptide array binding signal intensity [43]: ≤ 0 | SPOT peptide array binding signal intensity [44]: ≤ 0 | SPOT peptide array binding signal intensity [45]: ≤ 0 | SPOT peptide array binding signal intensity [46]: ≤ 0 | SPOT peptide array binding signal intensity [47]: ≤ 0 | SPOT peptide array binding signal intensity [48]: ≤ 0 | SPOT peptide array binding signal intensity [49]: ≤ 0 | SPOT peptide array binding signal intensity [50]: 1380 | SPOT peptide array binding signal intensity [51]: 1230 | SPOT peptide array binding signal intensity [52]: ≤ 0 | SPOT peptide array binding signal intensity [53]: ≤ 0 | SPOT peptide array binding signal intensity [54]: ≤ 0 | SPOT peptide array binding signal intensity [55]: ≤ 0 | SPOT peptide array binding signal intensity [56]: ≤ 0 | SPOT peptide array binding signal intensity [57]: ≤ 0 | SPOT peptide array binding signal intensity [58]: ≤ 0 | SPOT peptide array binding signal intensity [59]: ≤ 0 | SPOT peptide array binding signal intensity [60]: ≤ 0 | SPOT peptide array binding signal intensity [61]: ≤ 0 | SPOT peptide array binding signal intensity [62]: ≤ 0 | SPOT peptide array binding signal intensity [63]: ≤ 0 | SPOT peptide array binding signal intensity [64]: ≤ 0 | SPOT peptide array binding signal intensity [65]: ≤ 0 | SPOT peptide array binding signal intensity [66]: 140 | SPOT peptide array binding signal intensity [67]: ≤ 0 | SPOT peptide array binding signal intensity [68]: ≤ 0 | SPOT peptide array binding signal intensity [69]: 691 | SPOT peptide array binding signal intensity [70]: ≤ 0 | SPOT peptide array binding signal intensity [71]: ≤ 0 | SPOT peptide array binding signal intensity [72]: 2.5 | SPOT peptide array binding signal intensity [73]: ≤ 0 | SPOT peptide array binding signal intensity [74]: ≤ 0
